Consider eleven compounds from PubChem BioAssay (Tox21).

Records with an inconclusive call do not appear. Active and inactive are the calls of the source. Unless noted, calls follow the shape of the dose curve; as a rule, active = well fitted curve in the direction sought with a large enough effect in the repeat runs; inconclusive = weak or mixed curves; inactive = no such curve, though single readings can be large; an effect the other way counts as inactive or inconclusive.

A short description of experiment [1]: qHTS assay to identify small molecule antagonists of the vitamin D receptor (VDR) signaling pathway - cell viability counter screen (AID 743225). Also: nearly all actives have a fitted effect of over 50% in size. The gist of the method:
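Cytotoxicity toward the VDR-bla HEK 293T line was scored by ATP-based CellTiter-Glo luminescence, read in the wells already used for the beta-lactamase readout after 16 h compound treatment under 3 nM 1-alpha,25-dihydroxyvitamin D3 stimulation.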

The nature of experiment [2]: qHTS assay to identify small molecule agonists of the NFkB signaling pathway (AID 1159509; active = well fitted curve in the direction sought with a large enough effect in the signal ratio in the repeat runs, not every such curve was filed as active; the % refers to the signal ratio; also: series mostly up to about 61 µM). In short, it runs like this:
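NFkB-bla ME-180 cells with a beta-lactamase reporter under an NF-kB response element were plated overnight, treated with compounds in DMSO for 5 hr at 37 C, then loaded with FRET substrate for 1.5 hr at room temperature.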

Experiment [3] is described as follows: qHTS assay to identify small molecule agonists of the NFkB signaling pathway - cell viability counter screen (AID 1159515; calls by dose curve; also: series mostly up to about 61 µM; nearly all actives have a fitted effect of over 55% in size). In short, it runs like this: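 5 hr compound treatment of NFkB-bla ME-180 cells (2,000/well, seeded overnight beforehand), followed by reporter substrate for 1.5 hr. CellTiter-Glo added afterward; luminescence after 30 min RT.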
The nature of experiment [4]: qHTS assay to identify small molecule agonists of the endoplasmic reticulum stress response signaling pathway (AID 1159516; active = well fitted activation curve with a large enough effect in the signal ratio in the repeat runs, not every such curve was filed as active; the % refers to the signal ratio). The gist of the method:
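Reporter HeLa cells (ESRE-beta-lactamase) underwent 5 hr compound incubation at 37 C and 5% CO2 in quantitative HTS format. Detection followed 2 hr of FRET substrate loading at room temperature.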

Experiment [5] in a line: qHTS assay to identify small molecule agonists of the endoplasmic reticulum stress response signaling pathway - cell viability counter screen (AID 1159517; calls by dose curve;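 also: HeLa cells carrying an ER stress response element beta-lactamase reporter; series mostly up to about 61 µM; nearly all actives have a fitted effect of over 50% in size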). The gist of the method: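 Luminescence readout: CellTiter-Glo, 30 min RT, same wells as the ESRE-bla reporter read. HeLa ESRE-bla, 1,500 cells/well, o/n 37 C; cpd 5 hr 37 C/5% CO2.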
The nature of experiment [6]: qHTS assay to identify small molecule antagonists of the retinoid-related orphan receptor gamma (ROR-gamma) signaling pathway - cell viability counter screen (AID 1159520). Also: nearly all actives have a fitted effect of over 50% in size. In short, it runs like this:
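Tet-on ROR gamma CHO cells (1,000/well) were plated 4 hr, given compounds in DMSO for 2 hr at 37 C, then induced with 1 uM final doxycycline for 16 hr. Viability was read as ATP by CellTiter-Glo luminescence after 30 min.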

A short description of experiment [7]: qHTS assay to identify small molecule agonists of the AP-1 signaling pathway - cell viability counter screen (AID 1159525; calls by dose curve; also: nearly all actives have a fitted effect of over 55% in size). In short, it runs like this:
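ME-180 AP-1-bla, 2500 cells/well, Opti-MEM + 0.5% dialyzed FBS; overnight 37 °C; cpd 15-pt titration, 5 h 37 °C; CellTiter-Glo 30 min RT; luminescence read; normalised to TOAB and DMSO controls.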

Experiment [8] in a line: qHTS assay to identify small molecule agonists of the AP-1 signaling pathway (AID 1159526; calls by dose curve).
Experiment [9] can be described thus: qHTS assay to identify small molecule agonists of the RXR signaling pathway - cell viability counter screen (AID 1159529). Also: series mostly up to about 77 µM; nearly all actives have a fitted effect of over 50% in size. In short, it runs like this: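 Tox21 10K compounds were tested for cytotoxicity against GeneBLAzer RXR-alpha HEK 293T cells grown in 2% charcoal-stripped FBS. Exposure lasted 16 hr at 37 C, 5% CO2; viability read by CellTiter-Glo luminescence.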

A short description of experiment [10]: qHTS assay to identify small molecule antagonists of the retinoid acid receptor (RAR) signaling pathway - cell viability counter screen (AID 1159551). Also: nearly all actives have a fitted effect of over 35% in size. The gist of the method:
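Seed C3RL4 cells; next day add compound, then retinol to 1 uM final; incubate 6 h at 37 C; add CellTiter-Glo; read luminescence after 30 min at RT.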

The nature of experiment [11]: qHTS assay to identify small molecule antagonists of the retinoic acid receptor (RAR) signaling pathway (AID 1159552; also: nearly all actives have a fitted effect of over 50% in size). In short, it runs like this:
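Overnight-plated C3RL4 reporter cells get compound, then retinol to 1 uM final; plates sit 6 hr at 37 C, 5% CO2. A luciferase reagent is added and light output recorded after 30 min at room temperature.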

The target of experiment [12] is Nuclear receptor ROR-gamma (Homo sapiens) (UniProt P51449). The experiment can be described thus: qHTS assay to identify small molecule antagonists of the retinoid-related orphan receptor gamma (ROR-gamma) signaling pathway (AID 1159521). The gist of the method: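 Readout: ONE-Glo luciferase luminescence, 30 min at room temperature. System: Tet-on RORγ CHO, RORE-LUC. Sequence: compound 2 h, doxycycline 1 uM final, 16 h at 37 C.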

Experiment [13] in a line: qHTS assay to identify small molecule agonists of the retinoic acid receptor (RAR) signaling pathway (AID 1159553). Also: potency is read from the fitted curve at half-maximal effect. The gist of the method:
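Activation of retinol signaling was monitored via a RARE luciferase reporter in C3RL4 cells. After 6 hr compound treatment at 37 C, detection reagent was added for 30 min at room temperature before luminescence reading.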

Experiment [14] deals with Retinoic acid receptor RXR-alpha (Homo sapiens) (UniProt P19793). Briefly: qHTS assay to identify small molecule agonists of the RXR signaling pathway (AID 1159527; calls by dose curve; also: nearly all actives have a fitted effect of over 35% in size). The gist of the method:
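Reporter activation is measured as beta-lactamase activity via FRET substrate cleavage (emission 460/530 nm) in HEK 293T cells expressing an RXR-alpha-driven bla construct, following 16 hr compound exposure at 37 C.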

Experiment [15] can be described thus: qHTS assay to identify small molecule antagonists of the estrogen related receptor (ERR) signaling pathway (AID 1224819). The gist of the method: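 qHTS in ERR cells, 2,000/well, 1536 format. Cpd (DMSO) added after 6 h settle, 18 h 37 C. One-Glo luminescence, 30 min RT.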
Experiment [16] can be described thus: qHTS assay to identify small molecule agonists of the estrogen related receptor (ERR) signaling pathway (AID 1224820). The gist of the method:
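ERR reporter cells (NTP line) plated 2,000/well, incubated 6 h at 37 C/5% CO2, then pinned with compounds in DMSO and held 18 h at 37 C. One-Glo added; luminescence read after 30 min at room temperature.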

Experiment [17] in a line: qHTS assay to identify small molecule agonists of the estrogen related receptor signaling pathway with the pleiotropic PPARgamma coactivator (PGC) (AID 1224823). In short, it runs like this:
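PGC/ERR reporter cells were seeded, rested 6 h at 37 C/5% CO2, then exposed to compounds in DMSO by pin transfer for 18 h at 37 C. Luciferase activity was read as luminescence after One-Glo reagent and 30 min at room temperature.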

Chain of Retinoic acid receptor RXR-alpha (Homo sapiens) (P19793 whole entry, looked up): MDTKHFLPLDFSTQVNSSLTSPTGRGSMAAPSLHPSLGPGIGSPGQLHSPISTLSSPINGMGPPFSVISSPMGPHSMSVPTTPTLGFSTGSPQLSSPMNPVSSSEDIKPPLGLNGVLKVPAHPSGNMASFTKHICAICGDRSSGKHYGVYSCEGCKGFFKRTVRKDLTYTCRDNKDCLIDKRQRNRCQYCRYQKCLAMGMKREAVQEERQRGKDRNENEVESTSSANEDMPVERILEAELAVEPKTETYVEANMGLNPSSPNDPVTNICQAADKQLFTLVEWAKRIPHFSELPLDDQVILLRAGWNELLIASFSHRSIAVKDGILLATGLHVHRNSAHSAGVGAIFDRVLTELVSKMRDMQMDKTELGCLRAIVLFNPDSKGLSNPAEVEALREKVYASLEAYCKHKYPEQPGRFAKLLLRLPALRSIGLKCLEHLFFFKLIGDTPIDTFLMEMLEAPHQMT

For `CCCCOc1ccc(N)cc1`, the call in experiment [1], in [2], in [3], in [4], in [5] and in experiment [7] was inactive. For the same compound, the compound was classed as inactive in experiment [10] and in experiment [11]. Further, the Potency result in [6], in [8] and in experiment [9] was “inactive” each time.
`CCC(C(=O)O)c1ccc(N2Cc3ccccc3C2=O)cc1` (stereo not drawn): the compound was classed as inactive in [1], in experiment [2], in experiment [3], in experiment [4], in experiment [5] and in experiment [10]. Besides, the Potency result in experiment [6], in experiment [12], in experiment [8] and in experiment [9] was “inactive” throughout. Further, the Potency in experiment [13] is 3.76 µM (active).
On to `CC(=O)c1ccc(Cl)c(Cl)c1Cl`, for which the compound was classed as inactive in [1], in experiment [2], in [3], in [4], in [5] and in experiment [7]. Besides, the compound was called inactive in experiment [10] and in experiment [11]. Also, the Potency entry in experiment [6], in experiment [8], in experiment [9] and in experiment [13] was “inactive” in each case.
As to `C[C@H](CN1CCCC1)C(=O)c1ccc(C(F)(F)F)cc1`, the compound was called inactive in experiment [1], in experiment [2], in experiment [3], in [4], in experiment [5] and in experiment [7]. For the same compound, in [11], the compound was classed as inactive. For the same compound, the Potency result in [6], in experiment [8] and in [13] was “inactive” in each case.
Turning to `Cc1cc(C)c(C)c(O)c1`, the outcome in experiment [1], in [2], in experiment [3], in experiment [4], in [5] and in [14] was inactive. The compound was classed as inactive in experiment [10] and in [11]. Moreover, the Potency result in experiment [6], in experiment [12], in experiment [9] and in experiment [13] was “inactive” in each case.
Take `Cc1nc2sccn2c(=O)c1CCN1CCC(=C(c2ccc(F)cc2)c2ccc(F)cc2)CC1`: the outcome in experiment [2], in [3], in [4], in [5], in experiment [7] and in experiment [10] was inactive. Moreover, the call in experiment [11], in experiment [16] and in experiment [17] was inactive. Moreover, the Potency result in [6], in experiment [8] and in experiment [13] was “inactive” throughout. For the same compound, the Potency in experiment [15] was 19.6 µM (active).
For `CCOC(=O)CC(O)(CC(=O)OCC)C(=O)OCC`, the compound was classed as inactive in [1], in experiment [2], in experiment [3], in experiment [4], in experiment [5] and in experiment [7]. The compound was classed as inactive in experiment [10] and in experiment [11]. In addition, the Potency result in experiment [6], in experiment [8], in [9] and in experiment [13] was “inactive” in each case.
Take `CC(CN=Cc1ccccc1O)N=Cc1ccccc1O` (stereo not drawn): the call in [2], in experiment [3], in [4], in experiment [5], in experiment [7] and in experiment [11] was inactive. The Potency entry in experiment [6], in experiment [8], in experiment [9] and in [13] was “inactive” in each case.
Consider `CC(C)Oc1ccccc1O`, for which the result in experiment [1], in experiment [2], in experiment [3], in experiment [4], in experiment [5] and in experiment [10] was inactive. The Potency entry in experiment [6], in [12], in [8] and in [9] was “inactive” throughout.
On to `CCC(C)CCCC(C)(C)O` (stereo not drawn), for which the result in [1], in experiment [2], in experiment [3], in experiment [4], in [5] and in [7] was inactive. The outcome in [10] and in experiment [11] was inactive. Besides, the Potency result in experiment [6], in experiment [8], in experiment [9] and in [13] was “inactive” in each case.
Take `CCCCC(CC)COCCC#N` (stereo not drawn): the call in experiment [1], in experiment [2], in [3], in [4], in experiment [5] and in [7] was inactive. Also, in [10], the outcome was inactive. Besides, the Potency entry in experiment [6], in [8] and in experiment [9] was “inactive” throughout.
